Screening data: PubChem BioAssay, several laboratories
M1 antagonist – antagonists of rat M1 muscarinic receptor. Muscarinic acetylcholine receptor M1 (Rattus norvegicus), P08482. CHO-M1 cells, Fluo-4 calcium, ACh EC80 antagonist mode; stronger effect = lower value. B-score at 10 µM. actives 3.4% (n = 64,000);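 active = calcium fluorescence response, raw or row-and-column corrected B-score, differing from the plate sample mean either way at a set confidence level, mostly lower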
D1 mod – D1 CRE-luciferase signal change, two-sided – cell-based, HEK293 D1, dopamine EC30, D1 allosteric modulator project, primary screen; D(1A) dopamine receptor (Homo sapiens), P21728; dopamine EC30 potentiation; actives deviate in either direction; B-score at 10 µM; actives 5.9% (n = 58,000); AID 641, 2007;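 active = luminescence count or its row- and column-corrected plate score outside the 99.7% band of the plate's sample wells, on either side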
mHtt clearance – clearance of mutant huntingtin inclusions, primary screen, imaging, HeLa Exon1htt(103Q)mCFP, confocal imaging | inhibition, % at 1.5 µM | actives 0.42% (n = 47,000) | aggregate imaging; zero = plate's median compound well;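 active = inhibition of aggregate fluorescence above about 70%, also judged a hit by eye on the cell image, limit read from the data, passing the limit was not always enough; inconclusive = no rule stated for this call; inactive = not judged a hit on image review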;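 note: cells exposed to compound for three days before fixation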
M1 ag – M1 muscarinic receptor agonists, primary screen, CHO-M1 cells, Fluo-4 calcium, agonist mode. Fluo-4 calcium fluorescence; stronger effect = higher value. B-score at 10 µM. AID 626, 2007. actives 3% (n = 64,000). Muscarinic acetylcholine receptor M1;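 active = fluorescence rise, raw or as B-score row- and column-corrected plate score, outside the 99.7% band of its plate's samples, either direction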
M1 ag confirm – rat M1 muscarinic receptor agonists, confirmation, CHO-M1 cells, Fluo-4 calcium, duplicate retest. actives 19% (n = 1,700). fluorescence change (max-min) at 10 µM. shares compounds with M1 ag. AID 1488, 2009. Fluo-4 calcium fluorescence, agonist mode; actives lie on both sides;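 active = fluorescence change differs from the solvent-only DMSO control mean at a set confidence level in both duplicate runs; inconclusive = differs from solvent-only control mean in just one of two runs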;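 note: an EC20 dose of acetylcholine follows compound addition during the same imaging run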
M4 ag counter – agonist activity at rat M4 receptor, confirmation, counter-screen for M1 allosteric modulator project, cell-based, agonist mode; shares compounds with M1 ag; CHO M4/Gqi5 cells, Fluo-4 calcium fluorescence; actives lie on both sides; fluorescence change (max-min) at 10 µM; actives 9% (n = 1,700); AID 1741, 2009;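 active = fluorescence change differing from the plate's solvent-only control wells at 99.7% confidence in both duplicates, whether higher or lower; inconclusive = differs from solvent controls in only one of two duplicates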
Target sequence (P08485 whole entry, looked up): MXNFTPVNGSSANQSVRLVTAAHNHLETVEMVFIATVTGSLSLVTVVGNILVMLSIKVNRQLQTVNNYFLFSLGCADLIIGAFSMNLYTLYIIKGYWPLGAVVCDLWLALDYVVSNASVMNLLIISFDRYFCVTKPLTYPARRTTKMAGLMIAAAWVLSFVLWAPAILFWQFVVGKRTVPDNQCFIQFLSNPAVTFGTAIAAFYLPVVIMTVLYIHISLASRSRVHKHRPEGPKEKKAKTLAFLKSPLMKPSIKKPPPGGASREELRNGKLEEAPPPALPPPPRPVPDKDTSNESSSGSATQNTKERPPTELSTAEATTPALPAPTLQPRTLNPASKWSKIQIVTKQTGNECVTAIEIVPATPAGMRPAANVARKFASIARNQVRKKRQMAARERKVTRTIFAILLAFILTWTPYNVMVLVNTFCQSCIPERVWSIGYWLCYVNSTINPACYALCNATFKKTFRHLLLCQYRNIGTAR
Of the large screens only hits and unclear results are named; the others gave an inactive call (follow-up assays come after a bar, where shown). Only some compounds are listed: those with a hit (about 9.1% of all), similar ones and a draw of the others.

COc1ccc(N(CC(=O)N2CCCC(C)C2)S(=O)(=O)c2c(C)nn(C)c2C)cc1 (configuration not stated)	none (no result: D1 mod)
Cc1ccc(C(=O)NC(Cc2c[nH]c3ccccc23)C(=O)O)o1 (configuration not stated)	none (no result: mHtt clearance)
O=C(NCCc1ccc(Cl)cc1)C1CCN(S(=O)(=O)N2CCCCC2)CC1	M1 ag 1.88 | M1 ag confirm inconclusive | M4 ag counter inactive
CCOC(=O)CSc1ncnc2c1cnn2-c1ccc(C)cc1	none
COc1cccc(CNC(=O)C2CCN(c3cnccn3)CC2)c1	none (no result: mHtt clearance)
CCOC(=O)N1CCN(C2=Nc3cccc4cccc2c34)CC1	M1 antagonist -10.6, M1 ag 8.53 | M1 ag confirm 107 | M4 ag counter inconclusive
c1ccc(CSc2nnnn2-c2ccc3c(c2)OCCO3)nc1	M1 ag 6.7 (no result: mHtt clearance) | M1 ag confirm inactive | M4 ag counter inactive
Cc1cccc2cc(C(c3nnnn3Cc3ccccc3)N3CCN(c4ccccc4)CC3)c(=O)[nH]c12 (configuration not stated)	M1 ag 6.4 (no result: mHtt clearance) | M1 ag confirm inconclusive | M4 ag counter inconclusive
CSc1nc2ccc(S(=O)(=O)Nc3c(C)n(C)n(-c4ccccc4)c3=O)cc2s1	M1 antagonist -2.8, M1 ag 6.1 (no result: mHtt clearance) | M1 ag confirm inconclusive | M4 ag counter inactive
CN(C)c1ccc(-c2nn3c(-c4ccncc4)nnc3s2)cc1	none (no result: mHtt clearance)
N#CCCn1c(Cl)nc2ccccc21	none
COc1ccccc1CCn1cnc2c3cc(C)ccc3n(C)c2c1=O	M1 ag 1.8 (no result: D1 mod, mHtt clearance) | M1 ag confirm inconclusive | M4 ag counter inactive
CC(=O)c1cc(OC(=O)c2ccncc2)ccc1OC(=O)c1ccncc1	M1 ag 4.38 (no result: mHtt clearance) | M1 ag confirm inactive | M4 ag counter inactive
Cc1cccc(N2CCN(C(=O)c3cc4c(=O)n(C)c5ccccc5c4n3C)CC2C)c1 (configuration not stated)	D1 mod -4.82, M1 ag 5.49 (no result: mHtt clearance) | M1 ag confirm inactive | M4 ag counter inactive
COc1ccc(NC(=O)C2CCCN(S(=O)(=O)c3cccc4cccnc34)C2)c(OC)c1 (configuration not stated)	M1 ag 3.1 (no result: mHtt clearance) | M1 ag confirm -32 | M4 ag counter inconclusive
N#C/C(=C1\C(=O)Nc2c(Cl)cc(Cl)cc21)c1nnc2n1CCCCC2	none (no result: M1 antagonist, D1 mod, M1 ag)
COc1ccc2[nH]c(=O)c(CN(Cc3cccnc3)C(=O)Nc3ccccc3)cc2c1	M1 ag 3.51 (no result: D1 mod, mHtt clearance) | M1 ag confirm -27.9 | M4 ag counter inconclusive
Clc1ccc(CCNc2ncnc3nc[nH]c23)cc1	M1 antagonist -2.56, D1 mod -5.33, M1 ag 14.9 | M1 ag confirm inconclusive | M4 ag counter inconclusive
COc1ccc(-n2c(C)cc(C(=O)COC(=O)Cn3cnc4ccccc43)c2C)cc1	M1 antagonist -3.36, M1 ag 5.49 | M1 ag confirm inconclusive | M4 ag counter inactive
COc1ccc2c(c1OC)C(=O)N1c3ccccc3C(=O)N(c3ccccc3F)C21 (configuration not stated)	M1 ag 9.26 (no result: mHtt clearance) | M1 ag confirm -25.9 | M4 ag counter -92.2
CC(=O)N1CCc2cc(S(=O)(=O)NCCCOC(C)C)ccc21	M1 ag -2.12 (no result: D1 mod, mHtt clearance) | M1 ag confirm inactive | M4 ag counter inconclusive
C=CCN(CC=C)S(=O)(=O)c1ccc2nc(NC(=O)C(C)C)sc2c1	M1 antagonist -2.39, M1 ag 8.54 | M1 ag confirm inconclusive | M4 ag counter inactive
COc1ccccc1N1CCN(Cc2cc(Br)c(O)c3ncccc23)CC1	none (no result: mHtt clearance)
O=C(Cn1cc(C(=O)c2cccs2)c2ccccc21)NCc1ccc2c(c1)OCO2	none (no result: mHtt clearance)
c1ccc2c(c1)N1CCN=C1N2CCN1CCCCC1	none
CCn1c(SCC(=O)Nc2cc(C)ccc2C)nc2c(c1=O)SC(C)C2 (configuration not stated)	M1 ag 1.28 (no result: mHtt clearance) | M1 ag confirm inactive | M4 ag counter inconclusive
COc1ccc(-c2cc(C(F)(F)F)n3ncc(C(=O)NCC4CCCO4)c3n2)cc1OC (configuration not stated)	M1 ag 41 | M1 ag confirm inconclusive | M4 ag counter inactive
CCOC(=O)N1CCN(C(=O)CN(c2ccc(OCc3ccccc3)cc2)S(C)(=O)=O)CC1	none
COc1cccc(C2C3CN(C)CC=C3C(C#N)=C(N)C2(C#N)C#N)c1OC (configuration not stated)	M1 ag 87 | M1 ag confirm 651 | M4 ag counter 605
Cc1nc(-c2ccccc2)sc1-c1nc(-c2cccs2)ncc1S(=O)(=O)c1ccccc1	none (no result: M1 antagonist, D1 mod, M1 ag)
COc1ccc(NCc2cc3cc(OC)ccc3[nH]c2=O)cc1	M1 ag 3.84 (no result: D1 mod, mHtt clearance) | M1 ag confirm inactive | M4 ag counter inactive
Cc1ccc(C)c(OCC(O)CN2C(C)CCCC2C)c1 (configuration not stated)	M1 antagonist -1.5, M1 ag 2.5 | M1 ag confirm -29 | M4 ag counter inactive
CS(=O)(=O)N(CC(=O)NCc1ccncc1)Cc1ccc(Cl)cc1	M1 ag 2.2 | M1 ag confirm inactive | M4 ag counter inactive
COc1ccc2[nH]c(=O)c(CN(Cc3nnnn3Cc3ccccc3)CC3CCCO3)cc2c1 (configuration not stated)	none (no result: D1 mod)
CC#CCN(CC#CC)S(=O)(=O)c1ccc(-n2cnnn2)c(OC)c1	none
Cc1cccc(C(=O)NNC2=C(C(=O)C(F)(F)F)CCC2)c1O	none (no result: M1 antagonist, D1 mod, M1 ag)
O=C(Nc1nncs1)c1ccc(S(=O)(=O)c2ccccc2)cc1	none
CCOC(=O)C1CCN(C(=O)C2c3ccccc3C(=O)N(C)C2c2ccc(OC)cc2)CC1 (configuration not stated)	M1 ag 10 | M1 ag confirm inconclusive | M4 ag counter inactive
CCn1c(=O)c(C2=NS(=O)(=O)c3ccccc3N2)c(O)c2ccccc21	none (no result: mHtt clearance)
CCOc1ccc(S(=O)(=O)Nc2ccccn2)c2ccccc12	none (no result: M1 antagonist, D1 mod, M1 ag)
CC(C)N(C(=O)CN(C#N)c1nc(N(C)C)nc(N(C)C)n1)c1ccccc1	M1 ag -3.2 (no result: mHtt clearance) | M1 ag confirm inactive | M4 ag counter inactive
C=CCNc1ncnc2c1[nH]c1ccc(C)cc12	M1 ag 4.24 | M1 ag confirm inactive | M4 ag counter inactive
COCCn1ccc(O)c(Cc2ccccc2)c1=O	none (no result: M1 antagonist, D1 mod, M1 ag)
C=CCn1c2ccccc2c2nnc(SCCCn3c(=O)[nH]c4ccccc43)nc21	M1 antagonist -6.62, M1 ag 5.32 (no result: mHtt clearance) | M1 ag confirm inactive | M4 ag counter inactive
COc1ccc(CCNc2c(C)c(C)nc3ncnn23)cc1	M1 antagonist -1.18, M1 ag 3.25 | M1 ag confirm inactive | M4 ag counter inactive
O=C(CSc1n[nH]c(-c2ccccc2O)n1)N1CCCc2ccccc21	M1 ag 11 (no result: mHtt clearance) | M1 ag confirm inconclusive | M4 ag counter inactive
COc1cc([C@@H]2[C@H]3CN(C)CC=C3C(C#N)=C(N)C2(C#N)C#N)cc2c1OCO2	M1 ag 6.6 (no result: D1 mod, mHtt clearance) | M1 ag confirm inactive | M4 ag counter inactive
